From PubChem
This excerpt belongs to a sample that is enriched for hits.
IDE exosite inh – exo-site inhibitors of human IDE, primary screen, biochemical, fluorescence anisotropy, probe displacement; 6.3% of 17,000 active; purified IDE, FL-6b probe fluorescence polarization; stronger effect = lower value; z-score at 20 µM;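 active = z-score of -3 or lower, meaning strong loss of probe binding signal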;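 note: His-tagged human IDE residues 42-1019 made in E. coli with 30 nM FL-6b probe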
Target sequence (P14735 42-1019 limits assumed): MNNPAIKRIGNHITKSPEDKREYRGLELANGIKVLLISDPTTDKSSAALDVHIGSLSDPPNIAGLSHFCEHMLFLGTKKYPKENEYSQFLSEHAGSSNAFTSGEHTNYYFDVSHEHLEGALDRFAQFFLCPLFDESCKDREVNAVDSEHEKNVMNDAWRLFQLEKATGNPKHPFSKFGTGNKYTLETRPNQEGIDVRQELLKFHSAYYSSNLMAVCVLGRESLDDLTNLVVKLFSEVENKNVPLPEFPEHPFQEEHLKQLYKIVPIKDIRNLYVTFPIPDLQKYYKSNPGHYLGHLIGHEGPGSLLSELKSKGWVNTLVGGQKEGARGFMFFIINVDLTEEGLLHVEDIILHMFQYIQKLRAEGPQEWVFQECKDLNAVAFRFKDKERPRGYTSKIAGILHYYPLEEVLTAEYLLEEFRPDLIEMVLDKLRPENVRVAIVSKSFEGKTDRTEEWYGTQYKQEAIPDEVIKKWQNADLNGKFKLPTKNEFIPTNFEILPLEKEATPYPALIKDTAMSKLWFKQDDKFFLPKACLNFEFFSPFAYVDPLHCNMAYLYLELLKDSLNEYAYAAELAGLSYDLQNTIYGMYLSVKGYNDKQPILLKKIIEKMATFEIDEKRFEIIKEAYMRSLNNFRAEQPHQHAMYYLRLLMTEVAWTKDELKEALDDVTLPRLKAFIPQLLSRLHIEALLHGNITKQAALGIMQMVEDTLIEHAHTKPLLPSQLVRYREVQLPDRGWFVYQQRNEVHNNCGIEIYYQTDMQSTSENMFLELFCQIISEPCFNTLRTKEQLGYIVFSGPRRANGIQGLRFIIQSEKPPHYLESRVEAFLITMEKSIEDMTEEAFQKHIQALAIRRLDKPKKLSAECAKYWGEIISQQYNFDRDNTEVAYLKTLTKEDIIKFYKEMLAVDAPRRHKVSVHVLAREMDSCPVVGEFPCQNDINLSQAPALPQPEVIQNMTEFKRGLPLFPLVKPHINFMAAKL
Hits are given with their value; i = inactive.

SMILES	IDE exosite inh
COc1ccc(CN2C[C@@H](O)COC[C@@H]3O[C@@H](CC(=O)N(C)C)CC[C@H]32)cc1	i
CCS(=O)(=O)N1CC2(C1)[C@H](c1ccccc1)[C@@H](CO)N2C(=O)c1ccccc1	i
CCS(=O)(=O)Nc1ccc2c(c1)C(=O)N(C)[C@@H]1CC[C@H](CC(=O)NCc3ccccc3F)O[C@@H]1CO2	i
C[C@H](CO)N1C[C@H](C)[C@H](CN(C)C(=O)C2CCOCC2)Oc2ncc(-c3cccc(C#N)c3)cc2C1=O	i
CC(C)NC(=O)N1CCCCN2[C@H](C1)[C@@H](c1ccc(C#Cc3ccccc3F)cc1)[C@@H]2CO	-5.2
CCC(=O)N1C[C@@H]2[C@H](c3ccccc31)[C@H](CO)N2Cc1ccc(F)cc1	i
CC(=O)N1CC(=O)N2[C@@H](CO)[C@H](c3ccc(C#Cc4cccnc4)cc3)[C@@H]2C1	i
O=C(Nc1cccc(F)c1)N1CC(=O)N2[C@H](CO)[C@H](c3ccc(-c4ccccc4)cc3)[C@H]2C1	i
COc1cccc(-c2ccc([C@@H]3[C@H](CO)N4CCCCN(C(=O)NC(C)C)C[C@@H]34)cc2)c1	-6.5
CO[C@@H]1CN(C)C(=O)c2ccc(NC(=O)Nc3c(C)noc3C)cc2OC[C@H](C)N(CCC(F)(F)F)C[C@H]1C	i
C[C@H](CO)N1C[C@H](C)[C@H](CN(C)C(=O)CCCN(C)C)OCCCC[C@H](C)Oc2ccc(NS(=O)(=O)c3ccc(Cl)cc3)cc2C1=O	i
COc1ccc(C#Cc2ccc([C@H]3[C@H]4CN(C(=O)Nc5ccccc5F)CCCCN4[C@H]3CO)cc2)cc1	i
O=C(Nc1ccccc1F)N1CC(=O)N2[C@H](CO)[C@H](c3ccc(C#Cc4ccccc4)cc3)[C@H]2C1	i
CC(C)NC(=O)N1[C@H](CO)[C@@H](c2ccccc2)[C@H]1CN(C)C(=O)c1cccnc1	i
CN1C(=O)c2cc(NS(=O)(=O)c3cccc(F)c3)ccc2OC[C@@H]2O[C@@H](CC(=O)N3CCc4ccccc4C3)CC[C@@H]21	i
Cn1cnc(S(=O)(=O)N2CCCCN3[C@@H](CO)[C@H](c4ccc(-c5ccccc5)cc4)[C@@H]3C2)c1	i
COc1cccc(C#Cc2ccc([C@@H]3[C@@H](CO)N4C(=O)CN(C(C)=O)C[C@H]34)cc2)c1	i
C[C@@H](NC(=O)C[C@H]1C=C[C@@H](NC(=O)c2cccnc2)[C@H](CO)O1)c1ccccc1	i
O=C(Nc1cccc(F)c1)N1CC(=O)N2[C@H](CO)[C@@H](c3ccc(C#Cc4cccnc4)cc3)[C@H]2C1	i
COCC#Cc1ccc([C@H]2[C@H](CO)N3C(=O)CN(C(=O)CN4CCOCC4)C[C@@H]23)cc1	i
CCCNC(=O)N1CC(=O)N2[C@H](CO)[C@H](c3ccc(-c4ccncc4)cc3)[C@@H]2C1	i
CC(C)(C)S(=O)N1Cc2cc(C(=O)NCCCN3CCOCC3)nc(-c3cccc(-c4cccc(F)c4)c3)c2[C@H]1CCO (stereo partly drawn)	i
OC[C@@H]1[C@H](c2ccc(-c3ccc(F)cc3)cc2)[C@@H]2CN(Cc3ccncc3)CCCCN12	i
Cn1cnc(S(=O)(=O)N2CCCCN3[C@H](CO)[C@@H](c4ccc(-c5ccccc5F)cc4)[C@@H]3C2)c1	-11.3
O=C(NC1CCCC1)N1CC(=O)N2[C@H](C1)[C@@H](c1ccc(-c3ccc(F)cc3)cc1)[C@@H]2CO	i
SMILES	IDE exosite inh
COc1ccccc1-c1ccc([C@H]2[C@@H](CO)N3CCCCN(C(=O)c4cccnc4)C[C@@H]23)cc1	i
O=C(c1ccncc1)N1CCCCN2[C@H](C1)[C@@H](c1ccc(C#Cc3ccccn3)cc1)[C@@H]2CO	i
COCC(=O)N1CCCCN2[C@H](C1)[C@H](c1ccc(-c3ccc(F)cc3)cc1)[C@@H]2CO	i
Cc1cccc(-c2ccc([C@@H]3[C@@H](CO)N4CCCCN(S(=O)(=O)c5cn(C)cn5)C[C@@H]34)cc2)c1	-18
Cc1cccc(-c2ccc([C@H]3[C@H](CO)N4CCCCN(C(=O)NC(C)C)C[C@@H]34)cc2)c1	-13.7
O=C(CN1CCOCC1)N1CCCCN2[C@H](CO)[C@@H](c3ccc(C#Cc4ccccc4)cc3)[C@@H]2C1	-6.2
O=C(CN1CCOCC1)N1CCCCN2[C@@H](CO)[C@@H](c3ccc(C#Cc4ccccc4F)cc3)[C@@H]2C1	-4.6
COc1cccc(-c2ccc([C@H]3[C@@H](CO)N4C(=O)CN(C(=O)c5cccnc5)C[C@@H]34)cc2)c1	i
N#C[C@@H]1[C@H](c2ccccc2-c2cccc(F)c2)[C@@H](CO)N1C(=O)NC1CCCCC1	i
OC[C@H]1[C@H](c2ccc(-c3ccccc3)cc2)[C@H]2CN(Cc3ccccn3)CCCCN21	i
CN1C(=O)c2cc(NS(C)(=O)=O)ccc2OC[C@H]2O[C@H](CC(=O)N3CCOCC3)CC[C@@H]21	-14
N#C[C@H]1[C@H](c2ccc(-c3cccnc3)cc2)[C@@H](CO)N1C(=O)C1CCOCC1	i
Cc1ccc(-c2ccc(C3[C@H]4CNC[C@@H]3N4S(=O)(=O)c3cccc(C)c3)cc2)cc1 (stereo partly drawn)	i
CC(C)NC(=O)N1CCCCN2[C@@H](CO)[C@H](c3ccc(Br)cc3)[C@@H]2C1	i
